Holding throughout (assay): NCI-60 one-dose screen, 48 h (100 = growth as untreated, 0 = no growth, -100 = all killed)
One test relates to BT-549 breast. The settings on record: 10 µM unless noted.
A further test has as its system MDA-MB-435 melanoma. The settings on record: 10 µM unless noted.
The test system of a further test is SW-620 colon. The settings on record: 10 µM unless noted.
The next test concerns MCF7 breast. The note with it: 10 µM.
Another test concerns HCT-116 colon. The note with it: 10 µM unless noted.
The subject of the next test is HCC-2998 colon. The note with it: 10 µM unless noted.
Another test deals with KM12 colon. The settings on record: 10 µM unless noted.

Compounds without any hit were thinned out: in the full panel of roughly 83,000, 20% have a hit.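 Step 1: grow cells in 96-well plates. Step 2: add test compound at a single concentration. Step 3: incubate 48 h. Step 4: record percent growth.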 Unmarked numbers belong to inactive results. The source made the active and inactive calls. Rule for the calls: active = growth percent below 10; inactive = the rest.

On to `CCOC(=O)C1=C(C)N=c2s/c(=C\c3cc(Cl)ccc3O)c(=O)n2C1c1ccc(OC)cc1` (centres undefined), for which the growth in the test with BT-549 breast is 102%; with MDA-MB-435 melanoma, 107%; in the test on SW-620 colon it was 103%; in the test on MCF7 breast, 93.2%; with HCT-116 colon, 72.2%; with HCC-2998 colon, 98.6%. Moreover, in the test on KM12 colon, the growth is 94.2%.
Consider `COc1cc2c(cc1OC)C(=O)C(CC1CCN(C(=O)Nc3ccc(C)cc3)CC1)C2` (centres undefined), for which the growth was 96.6% in the test on BT-549 breast; 97.7% in the test on MDA-MB-435 melanoma; 94.6% in the test with SW-620 colon; 90.4% in the test on MCF7 breast; 97.4% in the test on HCT-116 colon; 116% in the test with HCC-2998 colon. Further, the growth in the test with KM12 colon was 94.3%.
On to `CN(C)CCCNCc1ccc(-c2ccc(F)c(Cl)c2)o1`, for which the growth was 76.6% with BT-549 breast; -41.6% (active) in the test with MDA-MB-435 melanoma; -45% (active) with SW-620 colon; -33% (active) in the test with MCF7 breast; 12.3% in the test on HCT-116 colon; -90.2% (active) with HCC-2998 colon. Moreover, the growth in the test with KM12 colon was -19.9% (active).
For the molecule `O=C(NC1CCN(Cc2ccccc2)CC1)c1cc(C(=O)NC2CCN(Cc3ccccc3)CC2)cc(C(=O)NC2CCN(Cc3ccccc3)CC2)c1`, the growth is 70.5% in the test with BT-549 breast; 70.4% in the test with MDA-MB-435 melanoma; 84.6% in the test with SW-620 colon; 57.3% in the test on MCF7 breast; 66.1% with HCT-116 colon; 107% in the test on HCC-2998 colon. Also, the growth in the test on KM12 colon was 90.8%.
On to `COc1ccc(Cn2cc(Cn3c(=O)c(-c4nc5ccccc5[nH]4)cc4ccccc43)nn2)c(OC)c1OC`, for which the growth was -12.2% (active) in the test with BT-549 breast; -79.6% (active) in the test with MDA-MB-435 melanoma; 16.9% in the test on SW-620 colon; 17.1% in the test with MCF7 breast; 5.1% (active) with HCT-116 colon; -11.7% (active) with HCC-2998 colon. Besides, the growth in the test on KM12 colon is 4.44% (active).
Consider `COc1ccc2c(c1)C=C1CSCC3=Cc4cc(OC)ccc4OC13O2`, for which the growth is 30.8% in the test on BT-549 breast; -40% (active) with MDA-MB-435 melanoma; 33.2% in the test on SW-620 colon; 19.7% in the test on MCF7 breast; 9.24% (active) in the test on HCT-116 colon; 9.67% (active) in the test on HCC-2998 colon. Besides, the growth in the test on KM12 colon was 16.6%.
With `NCCCNc1nc2ccccc2c2c(=O)c3cc(F)ccc3sc12`, the growth in the test with BT-549 breast is 81.1%; with MDA-MB-435 melanoma, -91% (active); in the test with SW-620 colon, -83.5% (active); in the test on MCF7 breast it was -69.8% (active); in the test with HCT-116 colon, -78.2% (active); in the test with HCC-2998 colon, -68.8% (active). Moreover, the growth in the test with KM12 colon is -73.7% (active).
In the case of `COC(=O)C1(C)CCC[C@]2(C)[C@H]3C[C@H]4C(C(C)C)=C[C@]3(CC[C@@H]12)[C@H]1[C@@H]4[C@@H](OCC#CCN2CCOCC2)CC[C@@H]1OCC#CCN1CCOCC1` (some centres undefined), the growth in the test on BT-549 breast was 97.7%; with MDA-MB-435 melanoma, 92.5%; in the test with SW-620 colon, 94.7%; in the test with MCF7 breast, 77.3%; in the test with HCT-116 colon, 81%; in the test on HCC-2998 colon, 97.4%. Further, the growth with KM12 colon is 93.2%.
`CC1=NCC2NC(=O)NC(C)=C12` (centres undefined): the growth was 96.4% in the test on BT-549 breast; 98.4% with MDA-MB-435 melanoma; 99.9% in the test on SW-620 colon; 111% in the test on MCF7 breast; 101% in the test on HCT-116 colon; 113% in the test on HCC-2998 colon. Besides, the growth in the test with KM12 colon was 104%.
For `CCCCCCCCCCCCCCn1cc(C2=C(c3coc4ccc(OC)cc34)C(=O)NC2=O)c2ccccc21`, the growth is 91.1% in the test on BT-549 breast; 97.6% in the test with MDA-MB-435 melanoma; 89.2% with SW-620 colon; 88.5% in the test on MCF7 breast; 78% in the test on HCT-116 colon; 104% in the test with HCC-2998 colon. Besides, the growth with KM12 colon was 98%.
For the molecule `CC/C=C\C[C@H](O)C/C=C1/C(=O)C=C[C@@H]1C/C=C\CCCC(=O)OCCS(=O)(=O)c1ccccc1`, the growth in the test with BT-549 breast is 2.95% (active); with MDA-MB-435 melanoma, 28.3%; in the test on SW-620 colon, 33.2%; in the test with MCF7 breast, 18.9%; in the test with HCT-116 colon, -23% (active); in the test with HCC-2998 colon, 53.4%. In addition, the growth in the test with KM12 colon was 25.6%.
Consider `CCOc1ccccc1CN1CCc2nc3cc(C(C)(C)C)[nH]n3c(=O)c2C1`, for which the growth with BT-549 breast is 106%; in the test on MDA-MB-435 melanoma, 104%; in the test with SW-620 colon it was 105%; in the test on MCF7 breast it was 98%; in the test on HCT-116 colon, 102%; in the test on HCC-2998 colon, 98.7%. Besides, in the test with KM12 colon, the growth was 98.2%.
For the molecule `COc1ccc2occ(C3=C(c4c[nH]c5ccccc45)C(=O)NC3=O)c2c1`, the growth is 35.7% with BT-549 breast; 1.76% (active) in the test on MDA-MB-435 melanoma; 22.6% in the test on SW-620 colon; 21.6% in the test on MCF7 breast; 26.5% in the test with HCT-116 colon; 74.5% in the test with HCC-2998 colon. In the test on KM12 colon, the growth was 20.8%.
In the case of `Cc1ccc(NCCNCC(O)CO)c2c(=O)c3ccccc3sc12` (centres undefined), the growth in the test with BT-549 breast was 63.2%; with MDA-MB-435 melanoma it was -26% (active); in the test with SW-620 colon, -78.7% (active); in the test with MCF7 breast it was -53.6% (active); in the test on HCT-116 colon, -66.1% (active); in the test with HCC-2998 colon, -75.1% (active). In addition, the growth in the test on KM12 colon is 15.4%.
As to `O=C1/C(=C/c2ccc(O)cc2)COc2ccc(O)c(O)c21`, the growth in the test with BT-549 breast was 57.5%; in the test on MDA-MB-435 melanoma, 19.5%; with SW-620 colon it was 28.4%; in the test on MCF7 breast, 13.8%; with HCT-116 colon it was 20.8%; in the test with HCC-2998 colon it was 75.7%. Also, the growth in the test on KM12 colon is 19.8%.
Consider `CCOC(=O)c1cnc2ccc(Cl)cc2c1NCCCN(C)C`, for which the growth in the test with BT-549 breast is 31.6%; with MDA-MB-435 melanoma, 19.6%; in the test on SW-620 colon, 14.6%; in the test on MCF7 breast, 7.48% (active); in the test on HCT-116 colon, 12.4%; in the test with HCC-2998 colon it was -13.2% (active). Moreover, the growth with KM12 colon is 17.5%.
Regarding `Oc1[nH]c2ccccc2c1N=Nc1nnc2n1N=C(c1ccccc1)CS2`, the growth is 72.8% in the test with BT-549 breast; 93.8% with MDA-MB-435 melanoma; 106% in the test with SW-620 colon; 71.9% in the test with MCF7 breast; 86.4% with HCT-116 colon; 81.3% with HCC-2998 colon. In the test on KM12 colon, the growth was 95.2%.

(Values after PubChem BioAssay (NCI).)
